Here are results for eleven compounds from PubChem BioAssay (EPA / NIEHS).

Structures are written as SMILES. Inconclusive results are not listed. Activity calls are given as the source filed them. The calls were made as follows, unless noted: active = hit-call score of the fitted dose curve at least 0.9, where 1 is the maximum; inconclusive = response in the unintended direction; inactive = score below 0.9.

Assay [1] can be described thus: Tanguay_ZF_120hpf_PFIN_legacy: (Legacy) Oregon State University Tanguay Lab 120 Hour Post-fertilization zebrafish Assay for Pectoral Fin Malformation (AID 2283648).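 Also: each larva judged yes or no for fin defect by brightfield with dead larvae skipped.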 In outline: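 Pectoral fin malformation was recorded as a binary endpoint at 120 hpf in wild-type Tropical 5D larvae, which had been dechorionated and exposed statically from 6 hpf at 28C in 0.64% DMSO. Dead embryos were excluded.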

A short description of assay [2]: Tanguay_ZF_120hpf_PIG_legacy: (Legacy) Oregon State University Tanguay Lab 120 Hour Post-fertilization zebrafish Assay for Pigmentation Malformation (AID 2283650). The essentials: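 Pigment malformation recorded as a binary call at 120 hpf in zebrafish (Tropical 5D) exposed singly from 6 hpf after pronase dechorionation. Static, sealed, 28C exposure, 0.64% DMSO; mortality excludes scoring; positive-direction fit against DMSO.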

Assay [3] can be described thus: Tanguay_ZF_120hpf_TR_legacy: (Legacy) Oregon State University Tanguay Lab 120 Hour Post-fertilization zebrafish Assay for Touch Response (AID 2283667). In outline: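 Binary touch-response endpoint in larvae at 120 hpf after static waterborne exposure from embryo stage (28°C, 0.64% DMSO vehicle, 5 uM trimethyltin chloride as positive control); embryos dead at 24 or 120 hpf excluded; fitted as gain versus DMSO.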

Assay [4] can be described thus: STM_H9_OrnithineISnorm_perc: Stemina devTOX quickPredict H9 human embryonic stem cell (hESC)-based Assay for Ornithine (ORN) Metabolite Biomarker, Normalized (AID 2283712; active = hit-call score of the fitted dose curve at least 0.9, where 1 is the maximum; inactive = score below 0.9;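 also: ornithine released into spent medium during last day measured by mass spectrometry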). The essentials: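 Ornithine in spent medium from the last 24 h of a 72 h exposure, deproteinised and quantified by UPLC-HRMS against an isotope-labelled internal standard, expressed relative to 0.1% DMSO. Pluripotent H9 cells; compound refreshed every 24 h.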

Assay [5] in a line: STM_H9_CystineISnorm_perc: Stemina devTOX quickPredict H9 human embryonic stem cell (hESC)-based Assay for Cystine (CYSS) Metabolite Biomarker, Normalized (AID 2283713; active = hit-call score of the fitted dose curve at least 0.9, where 1 is the maximum; inactive = score below 0.9). In outline: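 Cystine in spent media from the last 24 h of a 72 h H9 hESC exposure (daily re-dosing), measured by UPLC-HRMS. Values normalized to isotopic internal standard, then to 0.1% DMSO; viability via CellTiter-Fluor.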

A short description of assay [6]: STM_H9_OrnCyssISnorm_ratio: Stemina devTOX quickPredict H9 human embryonic stem cell (hESC)-based Assay for Ornithine (ORN):Cystine (CYSS) Ratio (AID 2283714). In outline: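 Ratio of internal-standard-normalized ornithine to cystine, measured by UPLC-HRMS in spent media from the last 24 h. H9 cells kept pluripotent, dosed 72 h with daily media and compound renewal; DMSO 0.1% serves as baseline.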

Assay [7] is described as follows: Tanguay_ZF_120hpf_ActivityScore_legacy: (Legacy) Oregon State University Tanguay Lab 120 Hour Post-fertilization zebrafish Assay Score for Activity (AID 2283742). The essentials: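 Binary scoring of mortality and morphology by brightfield at 24 and 120 hpf, summarised into one activity score from 18 components relative to DMSO. Wild-type Tropical 5D zebrafish, chorion removed at 4 hpf, static exposure 6–120 hpf, 28 °C.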

Assay [8] is described as follows: Tanguay_ZF_120hpf_CFIN_legacy: (Legacy) Oregon State University Tanguay Lab 120 Hour Post-fertilization zebrafish Assay for Caudal Fin Malformation (AID 2283649). In outline: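 Binary presence or absence of caudal fin malformation at 120 hpf, read by brightfield microscopy, with DMSO as baseline. Larvae came from 5D wild-type embryos exposed statically from 6 hpf at 28C after pronase dechorionation.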

Assay [9] in a line: Tanguay_ZF_120hpf_CIRC_legacy: (Legacy) Oregon State University Tanguay Lab 120 Hour Post-fertilization zebrafish Assay for Circulatory Malformation (AID 2283651). The essentials: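 Binary circulatory malformation call at 120 hpf by brightfield imaging of zebrafish larvae; chorion removed at 4 hpf, static exposure from 6 hpf in sealed dark plates at 28C, final DMSO 0.64%; non-mortality endpoints skipped if embryo died.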

A short description of assay [10]: Tanguay_ZF_120hpf_SWIM_legacy: (Legacy) Oregon State University Tanguay Lab 120 Hour Post-fertilization zebrafish Assay for Swim Bladder Malformation (AID 2283654).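 Also: swim bladder malformation in each larva scored yes or no under brightfield.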 In outline:
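Scoring is binary for swim bladder defects at 120 hpf, by brightfield inspection of zebrafish larvae. Embryos were exposed singly from 6 hpf after pronase dechorionation, at 28C with 0.64% DMSO; mortality excluded scoring.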

Assay [11] can be described thus: Tanguay_ZF_120hpf_TRUN_legacy: (Legacy) Oregon State University Tanguay Lab 120 Hour Post-fertilization zebrafish Assay for Truncated Body (AID 2283655). The essentials:
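Truncated body is recorded as a binary endpoint at 120 hpf by brightfield imaging of wild-type 5D larvae. Exposure runs statically from 6 hpf at 28C with 0.64% DMSO; embryos dying earlier are not scored.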

For assay [12], the system named is Thyroperoxidase (TPO), gene 54314. The experiment in a line: CCTE_Simmons_AUR_rTPO: CCTE's Amplex UltraRed Assay for Thyroperoxidase (TPO) Inhibition, Simmons Lab (AID 2283662).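 As to AC50: potency for loss of signal meaning inhibition of peroxidase activity.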 In outline:
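Rat thyroid microsomes (5 ug protein) were incubated with test compound (8 concentrations, 5 nM–87.5 uM final, 0.5% DMSO), 25 uM Amplex UltraRed and 300 uM H2O2 in 200 mM phosphate buffer for 30 min at 37C in the dark; fluorescence read at 544/590 nm.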

Assay [13] can be described thus: CCTE_Simmons_CellTiterGLO_HEK293T: Viability Assessment in CCTE's Assays for Thyroperoxidase (TPO) Inhibition, Simmons Lab (AID 2283665).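 As to AC50: cells exposed to compound for 24 h before readout; actives reduce ATP signal below DMSO vehicle meaning cytotoxicity.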 In outline:
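Luciferase-coupled ATP content after 24 h exposure gives viability; 8-point series from 5 nM to 87.5 uM final in 0.5% DMSO. Human HEK293T cells, 1% FBS medium, three biological replicates, dichlone positive control.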
On the technique in general: ATP-based viability assays read luminescence as a measure of living cells.

Assay [14] is described as follows: CCTE_Padilla_ZF_144hpf_TERATOSCORE: (Legacy) CCTE's 144 Hour Post-fertilization zebrafish Assay Teratoscore, Padilla Lab (AID 2283679; active = hit-call score of the fitted dose curve at least 0.9, where 1 is the maximum; inactive = score below 0.9;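 also: zebrafish embryos with chorions exposed by immersion from 6-8 hpf to 5 dpf with daily renewal; teratogenicity score from eye scoring of death hatching and malformations at 144 hpf; higher score means more developmental defects relative to DMSO baseline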). In outline: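 Larvae scored by eye at 144 hpf for death, hatching and malformations after a day in clean Hanks'. Before that, daily-renewed exposure at 80 uM (0.4% DMSO, 26C) from roughly 6-8 hpf through 5 dpf, 4 embryos per chemical.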

Read-out in assay [15]: kallikrein-3 (KLK3), KLK3 (gene 354)
The experiment in a line: LTEA_HepaRG_KLK3: Life Technologies and Expression Analysis (LTEA) Assay for kallikrein-3 (KLK3) using HepaRG (AID 2283652; active = hit-call score of the fitted dose curve at least 0.9, where 1 is the maximum; inactive = score below 0.9). Particulars: mRNA level, 48 h; actives raise or lower the signal. In outline:
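KLK3 transcript levels were measured by TaqMan qRT-PCR with normalisation to three housekeeping genes. HepaRG cultures received chemicals for 48 h at up to 100 uM (half-log, 8 points, 0.5% DMSO vehicle), fitted in both directions against DMSO.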

Read-out in assay [16]: solute carrier (SLC22A6), SLC22A6 (gene 9356)
The assay is described as follows: LTEA_HepaRG_SLC22A6: Life Technologies and Expression Analysis (LTEA) Assay for solute carrier (SLC22A6) using HepaRG (AID 2283653; active = hit-call score of the fitted dose curve at least 0.9, where 1 is the maximum; inactive = score below 0.9). Particulars: mRNA level, 48 h; actives raise or lower the signal. The essentials: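 Read-out is SLC22A6 transcript level by qRT-PCR, normalised to three housekeeping genes and fitted for gain or loss relative to 0.5% DMSO vehicle. Human HepaRG cells received chemicals at up to 100 uM for 48 h.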

Read-out in assay [17]: solute carrier (SLC10A1), SLC10A1 (gene 6554)
The experiment in a line: LTEA_HepaRG_SLC10A1: Life Technologies and Expression Analysis (LTEA) Assay for solute carrier (SLC10A1) using HepaRG (AID 2283657; active = hit-call score of the fitted dose curve at least 0.9, where 1 is the maximum; inactive = score below 0.9). The conditions noted are these: mRNA level, 48 h; actives raise or lower the signal. In outline:
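SLC10A1 transcript measured by TaqMan qRT-PCR, housekeeping-normalised, after 48 h chemical treatment of human HepaRG cells. Eight concentrations (half-log, max 100 uM, 0.5% DMSO vehicle) in duplicate; fitted bidirectionally against DMSO baseline.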

Read-out in assay [18]: matrix metalloproteinase-1 (MMP1), MMP1 (gene 4312)
The assay is described as follows: LTEA_HepaRG_MMP1: Life Technologies and Expression Analysis (LTEA) Assay for matrix metalloproteinase-1 (MMP1) using HepaRG (AID 2283658; active = hit-call score of the fitted dose curve at least 0.9, where 1 is the maximum; inactive = score below 0.9). Particulars: mRNA level, 48 h; actives raise or lower the signal. In outline: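 HepaRG, ~100,000 cells/well, 48 h pre-culture; serum-free induction medium; test chemical 8 conc (max 100 uM, half-log), duplicate, 48 h; 0.5% DMSO; qRT-PCR MMP1, housekeeping-normalized; gain/loss fit vs DMSO.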

Read-out in assay [19]: Cytochrome P450 (CYP24A1_1), CYP24A1 (gene 1591)
The assay is described as follows: LTEA_HepaRG_CYP24A1_1: Life Technologies and Expression Analysis (LTEA) Assay for Cytochrome P450 (CYP24A1_1) using HepaRG (AID 2283671; active = hit-call score of the fitted dose curve at least 0.9, where 1 is the maximum; inactive = score below 0.9). Particulars: mRNA level, 48 h; actives raise or lower the signal. The essentials:
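Differentiated human HepaRG cells were exposed in duplicate for 48 h in serum-free induction medium to eight concentrations (top 100 uM, half-log steps, 0.5% DMSO). CYP24A1 mRNA was quantified by TaqMan qRT-PCR, normalized to ACTB, GAPDH and POLR2A, and fitted bidirectionally versus DMSO.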

Take `CCCCC(CC)C(=O)O` (stereo not given): the compound was classed as inactive in assay [1], in [2], in assay [3], in assay [5], in [6] and in assay [7]. The AC50 (commonly the midpoint of the concentration-response curve, whichever way the signal moves) in [4] was 0.134 µM (active).

Take `CN(Cc1cnc2nc(N)nc(N)c2n1)c1ccc(C(=O)N[C@@H](CCC(=O)O)C(=O)O)cc1`: the result in [1], in [8], in assay [2], in assay [9], in assay [10] and in [11] was inactive. In addition, the call in assay [3] and in [7] was inactive. Further, the AC50 in assay [12] is 9.76 µM (active); in assay [13] it was 0.0489 µM (active); in assay [4], 0.0773 µM (active); in assay [5], 0.0873 µM (active); in assay [6], 0.0863 µM (active).

For `CCCCc1oc2ccccc2c1C(=O)c1cc(I)c(OCCN(CC)CC)c(I)c1`, the compound was called inactive in [1], in [8], in assay [2], in assay [11], in [3] and in assay [7]. The concentration at half-maximal activity (AC50) in assay [14] is 7.89 µM (active); in assay [6], 5 µM (active).

Consider `O=C(c1ccccc1)c1ccccc1`, for which the call in [1], in assay [8], in assay [2], in assay [9], in assay [10] and in assay [11] was inactive. Besides, the result in [3], in assay [6] and in [7] was inactive. In addition, the AC50 in assay [14] is 15.1 µM (active).

With `Cc1cc(C(C)(C)C)c(O)c(C(C)(C)C)c1`, the values for the concentration at half-maximal activity (AC50) in assay [12] and in assay [13] were 2.84 µM (active) and 24.5 µM (active), respectively.

On to `CCc1cccc(CC)c1N(COC)C(=O)CS(=O)(=O)O`, for which the result in assay [12] and in assay [13] was inactive.

Turning to `N=C(N)c1ccc(OCCCCCOc2ccc(C(=N)N)cc2)cc1`, the compound was called inactive in assay [2], in [9], in assay [10], in assay [11], in [3] and in assay [7]. Besides, the AC50 in assay [14] is 41.4 µM (active).

Consider `CCCCC=O`, for which the compound was called inactive in [1], in assay [9], in assay [15], in [16], in assay [10] and in [11]. Besides, the call in assay [17], in assay [18], in assay [3], in [19] and in [7] was inactive. Also, in [14], the AC50 was 105 µM (active).

Turning to `CCCCCCCCCCCCOC(=O)c1cc(O)c(O)c(O)c1`, the values for the AC50 in assay [12] and in assay [13] were 1.05 µM (active) and 5.48 µM (active), respectively.

Regarding `OCC(CO)(CBr)CBr`, the result in assay [1], in assay [8], in [2], in assay [9], in assay [10] and in assay [11] was inactive. Moreover, the outcome in assay [3], in assay [4], in assay [5], in assay [6] and in assay [7] was inactive.

Take `O=C1NS(=O)(=O)c2ccccc21`: the call in assay [1], in [8], in assay [2], in assay [9], in assay [10] and in [11] was inactive. For the same compound, the call in [3], in assay [5], in assay [6] and in assay [7] was inactive. For the same compound, in assay [4], the AC50 was 0.113 µM (active).
